# This is part of a sample that, as a whole, favours compounds with a hit. Of some 83,000 tested, about 20% had one in any assay.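 Growth was measured after 48 h exposure to one concentration of compound in 96-well plates. Values under 10 count as active.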 Active and inactive are the calls of the source.
# Tested on: HL-60(TB) leukemia
# Assay: NCI-60 one-dose screen, 48 h (100 = growth as untreated, 0 = no growth, -100 = all killed)
# Conditions: 10 µM unless noted
row,Compound,growth
1,Clc1ccc(-c2nnc(Cn3ccnc3)o2)cc1,93.8% (inactive)
2,CN1C(=O)N(C)C2C1NN=c1s/c(=C\c3ccc(Cl)cc3Cl)c(=O)n12 (stereo not given),-26.9% (active)
3,Cn1cccc1-c1nc2c3c(ccc2[nH]1)C(=O)c1ccccc1C3=O,82.3% (inactive)
4,C=C(C)[C@@H]1CC[C@]2(C)[C@H](CC=C3[C@@H]4CC(C)(C)CC[C@]4(C(N)=O)CC[C@]32C)[C@@]1(C)CCC#N,16% (inactive)
5,O=C1C=CC(=O)N1c1ccccc1N1C(=O)C=CC1=O,31.7% (inactive)
6,CSc1nc(Nc2cccc(NC(=O)/C(C#N)=C/c3c(Cl)cccc3Cl)c2)c(C#N)c(-c2cccc([N+](=O)[O-])c2)n1,58.3% (inactive)
7,COc1ccc(/C=C/C=C\C(=O)c2ccc(-n3ccnc3)cc2)cc1,66.9% (inactive)
8,c1cc2c(ccc3[nH]c(-c4ccc5[nH]ncc5c4)c4c(c32)CCCC4)n1,9.65% (active)
9,Cc1ccc(-c2nc(C#N)c(S(=O)(=O)N(C)C)o2)cc1,0.829% (active)
10,O=C(/C(=C\c1c(-c2ccccc2)[nH]c2ccccc12)S(=O)(=O)c1ccccc1)c1ccccc1,-18.2% (active)
11,O=C(CCC(=O)OC1CCCC1)OC1CCCC1,103% (inactive)
12,O=[N+]([O-])c1ccc(OCCO)cc1,125% (inactive)
13,COCCOCCOCCOCCOc1ccc2c(c1)C(=O)c1nc3ncccc3c(=O)n1-2,-64.6% (active)
14,COc1ccc(C(=O)c2cc(C)c(OC)c(C)c2)cc1OC(=O)CCl,-43.6% (active)
15,COc1c(Br)cc(C(c2cc(Br)c(OC)c(Br)c2)c2ccccc2C(=O)O)cc1Br,91% (inactive)
16,COc1ccc(-c2nsc3c2NC(=O)CC3c2ccc3c(c2)OCO3)cc1 (stereo not given),-22.3% (active)
17,O=C1C=CC(=O)N1c1ccccc1,44.5% (inactive)
18,COc1ccc(C2NC3=C(CCCC3)C(C#N)(C#N)C2(C#N)C#N)cc1 (stereo not given),41.3% (inactive)
19,Cc1cc(NS(=O)(=O)c2ccccc2)c(OS(=O)(=O)c2ccccc2)cc1C,105% (inactive)
20,NC(=S)N/N=C\c1nccc2c(N)cccc12,-10.4% (active)

row,Compound,growth
1,COc1ccc(OCC(=O)OC(C)C)cc1,90% (inactive)
2,COc1cc(C(=O)/C=C/c2c(Cl)nc3sccn23)cc(OC)c1OC,52.2% (inactive)
3,CC1(C)CC[C@]2(C(=O)N[C@H](CO)Cc3ccccc3)CC[C@]3(C)C(=CC[C@@H]4[C@@]5(C)CCCNC(C)(C)[C@@H]5CC[C@]43C)[C@@H]2C1,31.2% (inactive)
4,OCC1OC2C(NC(=S)N2c2ccccc2)C(O)C1O (stereo not given),90.8% (inactive)
5,COc1ccc(CNc2c3ccccc3nc3ccccc23)cc1OC,12.7% (inactive)
6,CCCCCCCCCNCCCCCCCCC,28.6% (inactive)
7,O=C1NCCN1/N=C/c1c(Cl)nc2n1CCS2,72.2% (inactive)
8,O=C(O)c1ccccc1C(=O)c1ccc(I)cc1,93.1% (inactive)
9,NC1=C(c2nn[nH]n2)C(c2ccccc2Cl)c2ccc3ccccc3c2O1 (stereo not given),54.3% (inactive)
10,CS(=O)(=O)Nc1cccc(-c2ccc3ncnc(Nc4ccc(F)c(Cl)c4)c3c2)c1,24.8% (inactive)
11,CC1(C)CC[C@]23CC[C@]4(C)[C@H](CC[C@@H]5[C@@]6(C)C/C(=C/O)C(=O)C(C)(C)[C@@H]6CC[C@]54C)[C@H]2[C@H]1OC3,102% (inactive)
12,CN1CCN(Cc2ccc(NC(=O)c3cncc(C#Cc4cnc(N)c5cnccc45)c3)cc2C(F)(F)F)CC1,-25% (active)
13,COc1ccc(/C(C)=C(\c2ccc(Cl)cc2)c2ccc(OCCN3CCCCCC3)cc2)cc1F,-15.4% (active)
14,C/C=C1/CN(CCCCC)CC[C@H]1C(=O)c1cc2ccccc2[nH]1,90.6% (inactive)
15,OC(CNc1ccnc2cc(Cl)ccc12)CNc1ccnc2cc(Cl)ccc12,-5.79% (active)
16,COc1ccc2sc(-n3nc4nc5n(c(=O)c4c3N)-c3ccccc3Sc3ccccc3-5)nc2c1,66.6% (inactive)
17,CN(C)c1ccc(/C=C2\C=C(c3nc4ccccc4s3)OC2=O)cc1,94.8% (inactive)
18,Brc1ccc(-c2cn3ccnc3c(-c3ccc(Br)cc3)n2)cc1,30.2% (inactive)
19,Fc1c[c-]c(-c2ccccn2)c(F)c1.[CH3-].[Pt+2].c1ccc(P(C[PH+](c2ccccc2)c2ccccc2)c2ccccc2)cc1,-24.2% (active)
20,CCC(=O)C1C(=O)c2ccccc2C1=O,75.3% (inactive)

# — PubChem BioAssay (NCI)
